# In ChEMBL document CHEMBL3988442, “University of Dundee, Small-Polar-MMV Screening Library” (2021):
# About 13,000 (27%) of roughly 48,000 compounds showed an effect of 50% or more. This is one part of the list.
# Tested on: Wolbachia pipientis
# Assay: Anti-Wolbachia Cell-Based Screen
# Format: functional
# Set-up: scale not given: in the data most compounds retested in dose-response had high values
# Settings: 5 µM
row,Compound,Percent Effect [%]
1,COCCN1CCCC2(CCN(Cc3noc(C4CCCC4)n3)C2)C1=O (stereo not drawn),5.891
2,O=C(O)C(F)(F)F.O=C(O)C(F)(F)F.O=C(O)C(F)(F)F.c1cncc(CN2CC[C@@H]3O[C@H](COCCN4CCCC4)CC[C@@H]32)c1,86.61
3,Cc1nnc([C@H]2C[C@@H]3CCN(C(=O)C4CCOCC4)C[C@H]3O2)[nH]1,-13.79
4,CNS(=O)(=O)c1cccc(C(C)NCc2ccc(C)c(C)c2)c1 (stereo not drawn),-2.241
5,Cc1noc(C)c1CNc1c(N2CCCC2)cccc1N1CCCC1,3.451
6,O=CO.c1cc2nccc(CC3CCCN(Cc4c[nH]cn4)CC3)c2cn1 (stereo not drawn),92.48
7,CO[C@H]1CN(Cc2cc(F)ccc2F)CC[C@@]12CCCO2,118.4
8,CC(C)c1cccc(-n2cc(O)c(C(=O)NCCC(=O)N(C)C)n2)c1,-3.512
9,CCOc1ccc2nc(NC(=O)c3c(C(=O)O)cnn3C)sc2c1,-2.899
10,CS(=O)(=O)Nc1cccc(CNC(=O)CCNC(=O)c2cccs2)c1,4.351
11,Cc1nn(CC(=O)N2CCN(Cc3cccnc3)CC2)c(C)c1Cl,2.693
12,CS(=O)(=O)N[C@H]1CN(CCOCc2ccccc2)C[C@@H]1C1CC1,-6.261
13,CC(=O)Nc1ccc(CNC(=O)CNCc2nnc(C)o2)cc1,-22.07
14,CCCC(=O)N1CC[C@@H]2[C@H](CC1)N(Cc1cccc(C)n1)CCS2(=O)=O.O=C(O)C(F)(F)F,0.2499
15,CCN1CCC(CC(=O)N(C)CC(=O)c2ccc(O)cc2)CC1,-2.698
16,Cc1cnn(CCNCc2cc(-c3ccccc3)no2)c1,2.44
17,CCOC(=O)CCNC(=O)N1CCOC(Cc2cccc(OC)c2)C1 (stereo not drawn),-8.536
18,CN1CC(c2ccccc2)CC12CCN(C(=O)c1ccncc1)CC2 (stereo not drawn),-13.44
19,COc1cc(C(C)=O)ccc1OC12CCCN(CC1)C2 (stereo not drawn),108.8
20,CCn1ccc2cc(NC(=O)CC3CCCO3)ccc21 (stereo not drawn),3.531
21,CC(Cn1cccn1)NC(=O)NCc1cccs1 (stereo not drawn),-5.342
22,CCN(C(c1ccc(OC)cc1)c1cccnc1)S(C)(=O)=O (stereo not drawn),3.822
23,CNC(=O)NC(=O)CN(C)C(c1cccnc1)c1ccc(F)cc1F (stereo not drawn),-23.22
24,Cc1nc(CN(C)C2CCN(CC3CCCC3)C2)no1 (stereo not drawn),93.14
25,Cc1cc(C)n(C2CCCN(C(=O)c3ccnc(N(C)C)c3)C2)n1 (stereo not drawn),-18.09
26,CS(=O)(=O)N1CCC(C(=O)Nc2nnc(C(F)(F)F)[nH]2)CC1,11.43

row,Compound,Percent Effect [%]
1,Cc1ccccc1Oc1ncccc1CNC1CCC1,-4.424
2,COCC1CN(S(C)(=O)=O)Cc2ncn(CC3CC3)c21 (stereo not drawn),-3.416
3,COc1ncccc1NC(=O)C1CCN(S(C)(=O)=O)CC1,9.079
4,CN(C)C(=O)CN1CCCC1c1nccnc1Nc1ccccn1 (stereo not drawn),99.96
5,CCCc1nnsc1C(=O)NCC1CCN(S(C)(=O)=O)CC1,-2.324
6,O=C(O)c1cc(S(=O)(=O)Nc2cccc(F)c2F)cc2c1OCCO2,134.3
7,CN(Cc1ccncc1)C(=O)Nc1cnn(CC2CCCO2)c1 (stereo not drawn),-18.51
8,CCc1nc(C2CCCN2C(=O)CCc2nc(C3CC3)no2)no1 (stereo not drawn),115.8
9,CC(=O)NC1CCCN(C(=O)Nc2nnc(C(C)C)s2)C1 (stereo not drawn),-25.39
10,CCCN1C(=O)c2ccccc2C1OC (stereo not drawn),104.1
11,Cc1noc(C)c1C(=O)N1CCCC1c1c(C)nn(C)c1Cl (stereo not drawn),2.958
12,CCNc1ncc(C(=O)NC2CCc3ccccc3C2)cn1 (stereo not drawn),2.788
13,COC1CCN(C(=O)c2c(Cl)c3ccccc3n2C)CC1,-0.1607
14,Cc1cc(-n2cncn2)ccc1C(=O)N(CC(F)(F)F)C(C)C,-3.659
15,Cc1noc(C2CCCN(CC(=O)N3CCc4ccccc4C3)C2)n1 (stereo not drawn),4.147
16,COCCN(CCC#N)S(=O)(=O)c1cc(F)cc(F)c1,-7.872
17,CC(C(=O)N1CCC(Nc2cccnn2)CC1)n1cccn1 (stereo not drawn),60.47
18,CN(C)CCNC(=O)C1Cc2nc(-c3ccsc3)sc2N1CC1CC1.O=C(O)C(F)(F)F (stereo not drawn),106.6
19,COCCN1C[C@@H]2CN(Cc3cccc(F)c3)CCC[C@]2(C(=O)O)C1.O=C(O)C(F)(F)F.O=C(O)C(F)(F)F,4.566
20,Cc1noc(C)c1CNCC1CCCN1c1cccnn1 (stereo not drawn),5.268
21,Cc1cc(C)n(CC(=O)N2CCC(NS(=O)(=O)c3ccccc3)CC2)n1,-8.172
22,O=C(Cn1nc2ccccc2n1)N1CCCC(O)(CN2CCCC2)C1 (stereo not drawn),-26.39
23,CC(C)c1nc(N2CCC(N3CCCC(O)C3)CC2)c2cnn(C)c2n1 (stereo not drawn),109.7
24,Cn1cnc(S(=O)(=O)N2C[C@@H]3CC[C@H](C2)N(Cc2cscn2)C3=O)c1,-55.67
25,c1[nH]c(CC2CCCC2)nc1CN1CCCC2(CCOC2)C1 (stereo not drawn),-3.102
26,CN(Cc1ccsc1)Cc1nc(-c2cnccn2)no1,-7.726

row,Compound,Percent Effect [%]
1,CCC[C@@H]1CN(C(=O)c2cc(-c3cccs3)n(C)n2)C[C@H]1NS(C)(=O)=O,96.45
2,CCC[C@H]1CN(S(=O)(=O)c2ccccc2)C[C@@H]1N,-22.4
3,CN(CC1CCOC1)c1ccc(Br)cn1 (stereo not drawn),73.32
4,O=C(Nc1cc[nH]n1)c1ccc(COCC(F)(F)F)cc1,87.88
5,CSCc1noc(-c2nc3c([nH]2)CCCNC3=O)n1,14.73
6,CC(C)N(C)C(=O)C1CCN(Cc2cc3c(cc2O)CCC3)CC1,3.726
7,O=C(NCCN1CCc2ccccc21)c1cc(-c2ccc(O)cc2)n[nH]1,-2.452
8,Cc1cc(C)n2nc(CC(=O)N3CC[C@H]4NCCC[C@]4(CO)C3)nc2n1,5.114
9,CC(C)n1ncc2c1NC(=O)CC21C(=O)Nc2c(Cl)cc(Cl)cc21 (stereo not drawn),-10.03
10,O=C(O)CCC(=O)N1CCC(c2noc3cc(F)ccc23)CC1,117.2
11,Cc1cnn(CC2CN(CCS(=O)(=O)C(F)(F)F)CCO2)c1 (stereo not drawn),-38.13
12,Cc1cc(C)n(CC2CN(CC(=O)NC3CCCC3)CCO2)n1 (stereo not drawn),-2.568
13,CCNC(c1ccc(Cl)cc1)c1cccnc1 (stereo not drawn),74.82
14,CC(=O)N1N=C(c2ccco2)OC1C(=O)NCCc1ccc(O)cc1 (stereo not drawn),112.2
15,O=C(Cc1cccnc1)N1CCC2(CC1)CCN(C1CCOCC1)C2.O=C(O)C(F)(F)F.O=C(O)C(F)(F)F,-0.7381
16,Cc1nn(C)cc1-c1ccnc(NCCN)n1,0.4357
17,O=S(=O)(Nc1cn[nH]c1)c1ccc(Br)c(F)c1,-16.59
18,CCCn1ncc(CN(Cc2cccnc2)Cc2ccsc2)c1C,-8.215
19,COCCOc1ccccc1CNCc1c(C)nn(C)c1N(C)C,3.924
20,CCn1nnc2c1C(COCCN(C)C)CN(Cc1ccco1)C2.O=C(O)C(F)(F)F.O=C(O)C(F)(F)F (stereo not drawn),92.71
21,CN(C)c1cccc(C(=O)N2CCCSCC2CN2CCCC2)c1 (stereo not drawn),112.4
22,COCc1nc(NC(C)Cc2cc(C)n[nH]2)c2cnn(C)c2n1 (stereo not drawn),4.118
23,Cn1cc(N2C[C@@H]3CN(Cc4ccoc4)C[C@@H]3C2=O)cn1.O=C(O)C(F)(F)F,-5.785
24,CC1COC2(CCN(C(=O)Cc3ccncc3)CC2)C1.O=C(O)C(F)(F)F (stereo not drawn),99.32
25,CC(C(=O)NCc1ccnc(N2CCCC2)c1)n1cncn1 (stereo not drawn),-10.11
26,CSc1ccc(C2CC(=O)Nc3c2c(=O)[nH]c2ncnn32)cc1 (stereo not drawn),-5.097

row,Compound,Percent Effect [%]
1,Cc1cc(CN(C)C(=O)NC2CCN(S(C)(=O)=O)CC2)no1,-12.59
2,CN(C)C(=O)CCC(=O)N1CCC2(CC1)COC2,-20.99
3,Cc1n[nH]c(C)c1CCC(=O)N1CCc2c(nc[nH]c2=O)C1,106.7
4,Cc1ccc(C)c(S(=O)(=O)NC(=O)COc2cccc(C#N)c2)c1,12.25
5,Cc1ccc(N2CC[C@]3(O)CCN(CCN4CCCC4=O)C[C@@H]3C2)nn1,-23.37
6,CC(C)CC(NCc1ccsc1)c1ccccn1 (stereo not drawn),110.4
7,CCOc1cccc2c1OCC(=O)N(c1ccc(N(C)C)cc1)C2,138.3
8,Cc1ccc(=O)n(CC2(O)CCN(Cc3cnc(C)nc3)CC2)n1,-9.776
9,O=C(c1csc(-c2ccco2)n1)N1CCN2CCCCC2C1 (stereo not drawn),-12.72
10,O=C(CN1CCSC2(CCCCC2)C1)NCC(F)(F)F,-26.69
11,COCC(=O)NCc1cc(=O)n2c(n1)CN(Cc1ccoc1)CCC2,84.57
12,CC(=O)Nc1nc(CN2CCCC2c2cnn(C)c2)cs1 (stereo not drawn),-2.623
13,Cc1ccc(C)c(Oc2ccc(CNC(=O)C3CCS(=O)(=O)C3)cn2)c1 (stereo not drawn),-2.907
14,Cc1cc(C)n(-c2ccc(CNCc3ccc(OC(C)C)cc3)cn2)n1,-13.05
15,COc1ccc(CN2CCO[C@H]3CN(C(=O)C4CC4)CC[C@H]3C2=O)cc1,-3.017
16,O=C(CCc1nc(-c2cccnc2)no1)N(CC1CCOC1)C1CC1 (stereo not drawn),-0.4889
17,COCCn1cnc2ccc(NC(=O)C3CC3)cc2c1=O,108.4
18,CN(CCNS(C)(=O)=O)CC(c1cccs1)N1CCOCC1 (stereo not drawn),-6.912
19,CN(CCO)c1nc(-c2ccccn2)nc2c1CCNC2,-7.259
20,c1cc(-c2nc3c(c(NCCc4c[nH]cn4)n2)CCNCC3)ccn1,6.655
21,Cc1nn(CC(=O)Nc2cccc(F)c2)c(N)c1C#N,-11.77
22,O=C(c1cccc(S(=O)(=O)NC[C@@H]2C[C@H](F)CN2)c1)N1CCCCC1,0.137
23,CCC1CN(C(=O)c2ccccc2C#N)CCN1C(C)C (stereo not drawn),-3.955
24,O=C(c1cnc(-c2ncccn2)s1)N1CCCC1Cn1cccn1 (stereo not drawn),93.22
25,COc1ccc(CN2CCC3(CC2)C(C(=O)O)CC(=O)N3C)cc1Cl (stereo not drawn),2.306
